The list is not random: actives were taken first. Their share in the collection is about 3.7%.
RE007 growth inh: less growth of the S. pombe RE007 Vpr strain; Potency, µM (titrated, usually from 92.2 µM), for the others: at the top dose activity change, negative = less growth, most hits filed as inhibitors; S. pombe RE007 Vpr strain, BacTiter-Glo ATP luminescence, 24 h; AID 651644; hit rate 0.21% among 360,000; active = well fitted falling curve with a large enough effect; inconclusive = small, poorly fitted or top-dose-only effect; inactive = no such curve, though single readings can be large or run the other way; also: nearly all actives have a fitted effect of over 50% in size
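Fission yeast RE007 carrying one integrated HIV-1 vpr copy, seeded at OD 0.01 in PMG+AL medium with 23 nL pinned compound. Grown 24 h at 30 degrees; viability read by BacTiter-Glo luminescence after 5 min.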
TbPYK inhibitor: T. brucei pyruvate kinase inhibition. Q57TT1. TbPYK enzyme, Kinase-Glo Plus ATP luminescence, 45 min. Potency, µM (doses to about 76.8 µM), for the others: at the highest dose activity, negative = inhibition, hits mostly inhibitors. hit rate 0.12% among 410,000. AID 624173; also: nearly all actives have a fitted effect of over 50% in size
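ADP (130 uM final) triggers the TbPYK reaction after compound addition; incubation is 45 min at room temperature. Kinase-Glo Plus is then added and luminescence imaged. Normalized data are fitted to concentration-effect curves.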
FMDV inh: foot and mouth disease virus antiviral activity. AID 1159524. hit rate 1.2% among 410,000. Potency, µM (doses to about 57.9 µM), inactives show at the highest dose activity change, negative = inhibition, most hits filed as inhibitors. FMDV antiviral cell-based qHTS; calls by dose curve; tested in HEK293T cells; also: read-out not given here; nearly all actives have a fitted effect of over 45% in size
Sm TGR block: inhibitors of Schistosoma mansoni thioredoxin glutathione reductase; purified TGR, DTNB reduction, TNB absorbance 405 nm; hit rate 3% among 360,000; Potency, µM (titrated, usually from 114 µM), inactives show at the highest dose activity change, negative = inhibition, usual class: inhibitors; also: nearly all actives have a fitted effect of over 60% in size
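First, TGR (20 nM dispensed) and NADPH were mixed with compound. Second, a 15 min room-temperature incubation followed. Third, further NADPH and then DTNB were added to start the reaction. Finally, TNB absorbance was monitored kinetically.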
Starred values were filed as active, the others as inactive; ? = inconclusive; / = not tested or not shown; [ ] = dose if it differs, or a comment. Unless noted, calls follow the shape of the dose curve; as a rule, active = well fitted curve in the direction sought with a large enough effect; inconclusive = small, poorly fitted or top-dose-only effect, or another doubt; inactive = no such curve, though single readings can be large; an effect the other way counts as inactive or inconclusive. % is scaled to controls: 0 for no effect and ±100 for the full control effect; potency is read from the fitted curve at half-maximal effect.

SMILES | RE007 growth inh | TbPYK inhibitor | FMDV inh | Sm TGR block
CSc1ccccc1NC(=O)COc1ccc(Cl)cc1Cl | 27% | -4% | -2% | 5%
CCN(CC)CCN1C(=O)C(O)=C(C(=O)c2ccco2)C1c1ccccn1 (stereo not drawn) | -3% | -1% | 8% | 45µM*
CCOc1ccc(CCNC(=O)c2cc3cc4ccc(OC)cc4nc3s2)cc1OCC | / | 2% | -19% | 0%
Cc1oc(-c2ccc(Cl)cc2)nc1CS(=O)CC(=O)N1CCN(c2cccc(C(F)(F)F)c2)CC1 (stereo not drawn) | / | -8% | 32µM* | ?
Cc1oc(-c2ccccc2NC(=O)c2cccnc2)nc1CNC(=O)C1CCCCCN1C (stereo not drawn) | / | / | -22% | /
CCOC(=O)Cc1csc(NC(=O)CSc2ncnc3c2cnn3-c2ccc(OC)cc2)n1 | -8% | 1% | 22µM* | -3%
COC(=O)c1sc2cccc(F)c2c1S(=O)(=O)N1CCN(c2ccccc2OC)CC1 | / | ? | ? | 0%
CCOC(=O)c1c(C)[nH]c(CCC(=O)NCc2ccccc2Cl)c1C | / | -7% | 12% | -5%
O=C(Nc1ccccc1)NN(C(=O)CCl)c1ccccc1 | 3% | 7% | 20µM* | 3.5µM*
COc1ccc2cc3cc(C(=O)NC4CC4)sc3nc2c1 | -4% | -4% | 16µM* | 3%
CC1CCC2(CC1)NC(=O)N(CC(=O)Nc1sc3c(c1C(N)=O)CCC3)C2=O (stereo not drawn) | -3% | -6% | -3% | 40µM*
CCOC(=O)C(C(=O)OCC)c1cc(Br)c2noc3c2c1C(=O)c1ccccc1-3 | ? | -7% | 25µM* | 0.63µM*
O=C(/C=C\c1ccco1)c1ccc(NC(=O)c2ccco2)cc1 | -20% | -17% | 10% | 4µM*
COc1ccc(CNC(=O)C(=O)NCC(c2ccco2)S(=O)(=O)c2ccc(C)cc2)cc1 (stereo not drawn) | / | -4% | 0% | -29%
Cc1ccc2c(c1)N(C(=O)CCC(=O)N1CCN(c3cccc(C)c3C)CC1)CCO2 | 5% | 1% | 14µM* | 15%
COC1=CC(=O)c2c(ccc3ncnc(N)c23)C1=O | -22% | -1% | 2.5µM* | /
COc1ccc(Cn2c(-c3ccco3)nc3c(c(=O)c4ccccc4n3C)c2=O)cc1 | 11% | -6% | 4% | 50µM*
O=C1c2ccccc2C(=O)C1Cc1cccc2ccccc12 | -22% | -5% | 37% | 56µM*
CN1C(=O)Cc2cc(S(=O)(=O)CCC(=O)N3CCN(c4cccc(Cl)c4)CC3)ccc21 | / | -2% | ? | 2%
Cc1cc(NC(=O)/C=C/c2ccco2)ccc1NC(=O)c1ccccc1 | 9% | -3% | -5% | 10µM*
Cc1cc(C(=O)CCl)c(C)n1-c1cccc([N+](=O)[O-])c1 | -16% | 1% | 11µM* | ?
CCOc1ccc(-c2nc(S(=O)(=O)c3ccccc3)c(N3CCOCC3)o2)cc1 | -17% | -3% | 17% | /
COc1ccc(CCNC(=O)c2cnn(-c3cccc(C)c3)c2C2CCN(C(=O)OC(C)(C)C)CC2)cc1OC | / | 5%[15.4 µM] | -16% | -6%
COCCNC(=O)/C(C#N)=C/c1ccc(O)cc1 | ? | ? | 46% | -9%
CCCN1CCCc2cc(CN)ccc21 | 18% | 12% | ? | 14µM*
SMILES | RE007 growth inh | TbPYK inhibitor | FMDV inh | Sm TGR block
COC(=O)c1cc2oc3ccccc3c2n1CC(=O)Nc1cccc(SC)c1 | / | -9% | 28% | -2%
COC/C=C/C1=CC2=CC(=O)C(C)(OC(=O)C3CCCC3)C(=O)C2=CO1 (stereo not drawn) | -20% | -6% | 0% | 3.5µM*
OC1(c2cccnc2)CCN(Cc2ccc3c(c2)CN(Cc2cc(F)ccc2F)CCO3)CC1 | / | / | -18% | /
CCCCC(=O)OC1CCC2C3CCc4cc(O)ccc4C3CCC12C (stereo not drawn) | -16% | 6% | -16% | /
CC(N)C(=O)c1ccccc1 (stereo not drawn) | / | 1%[157 µM] | / | /
Cn1c(C(=O)Nc2ccc(OC(F)(F)F)cc2)cc2c(=O)n3ccccc3nc21 | / | 2% | 2% | -8%
CC(C)(C)c1cc(NC(=O)Nc2ccc(-c3cn4c(n3)sc3cc(OCCN5CCOCC5)ccc34)cc2)no1 | / | 1% | / | /
COc1ccc(-c2nc3cnc(N4CCN(C)CC4)nc3n(Cc3ccc(F)cc3)c2=O)cc1 | / | / | -13% | /
CCOC(=O)N1CCN(C(=O)C2CCCN(S(=O)(=O)c3ccc(OCC)cc3)C2)CC1 (stereo not drawn) | 5% | 4% | 0% | -6%
O=C(C1=C(O)C(=O)N(CCN2CCOCC2)C1c1ccc(Cl)cc1)c1cc2ccccc2o1 (stereo not drawn) | 1% | 1% | -20% | 28µM*
COc1ccc(C(=O)NCCn2cc(SCC(=O)NCCc3ccc(OC)c(OC)c3)c3ccccc32)cc1 | / | -2% | -24% | -3%
O=C1CN(CC(=O)N2CCCCC2)c2ccccc2O1 | ? | -2% | 18% | 11µM*
N#CC1=C(N)C(C#N)(C#N)[C@H](c2ccncc2)[C@H]2CC3(CC=C12)OCCO3 | 4% | -4% | -2% | 79µM*
COc1ccc2c(c1)c(C(O)CN1CCN(Cc3ccc4c(c3)OCO4)CC1)c(C)n2C (stereo not drawn) | -22% | -14% | 0% | 25µM*
O=C(COC(=O)c1ccc([N+](=O)[O-])o1)Nc1cccc(S(=O)(=O)N2CCOCC2)c1 | -17% | 3% | -3% | ?
O=S(=O)(Nc1cccc(-c2ccc(N3CCCC3)nn2)c1)c1ccc(F)c(C(F)(F)F)c1 | / | -4% | 28% | -5%
Cn1cccc1C(=O)N1CCC2(CCCN(c3ncccn3)C2)CC1 | / | 4% | -11% | /
COc1ccc(C(=O)Oc2cc(C)c(CN3CCOCC3)cc2C)cc1OC | 4% | -1% | ? | 40µM*
CCc1c(C)nc2ncnn2c1NCCc1ccc(Cl)cc1 | 17% | 0% | 14µM* | 0%
CN1CCCN(S(=O)(=O)c2ccc3ccccc3c2)CC1 | -17% | 3% | 5% | 45µM*
Cc1c(CCOC(=O)CC23CC4CC(CC(C4)C2)C3)sc[n+]1Cc1ccccc1 | 30% | 7% | ? | -11%
O=[N+]([O-])c1ccccc1S(=O)(=O)N1CCN(Cc2cc3c(cc2O)OCO3)CC1 | -15% | -13% | -17% | 0.56µM*
CC1(C)CC(=O)C2=C(C1)c1c(ccc3ccccc13)NC2c1ccco1 (stereo not drawn) | -1% | 3% | 48% | 45µM*
Cn1ncc2c(Nc3cccc(F)c3)ncnc21 | / | 5% | -2% | 0%
CC(=O)N(c1ccc(Cl)cc1)c1cn(C(C)=O)c2ccccc12 | 6% | -2% | -16% | 7%
Cc1ccc(NC(=O)COC(=O)C2=COCCO2)c([N+](=O)[O-])c1 | 19% | 3% | -8% | -3%
O=C(NCCc1csc(-c2ccccc2)n1)c1cccs1 | -6% | -11% | -13% | -18%
Cc1ccc(CS(=O)Cc2ccc(C(=O)NCc3ccc4c(c3)OCO4)o2)cc1 (stereo not drawn) | 6% | -6% | -14% | -12%

Screens as filed in PubChem BioAssay.
